Rows were chosen to be rich in hits. Some 1.1% of all compounds tested hit in one or more screens of this group.
aDG glyco act – alpha-DG glycosylation activation; 0.22% of 360,000 active; Pro5-aDG cells, alpha-DG glycosylation AlphaScreen (IIH6); 0% Pro5, 100% B10-LARGE cell signal; activation, % at 10 µM;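 active = activation of at least 8% versus controls, or a plate z-score of at least 8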;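 note: Pro5 are CHO cells carrying HIG-tagged alpha-DG that lacks glycosylation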
NPR1 activator – GC-A (human) enzyme activation; P16066; HEK293 GC-A cells, cGMP TR-FRET, EC30 ANP; 0% at EC30 ANP, 100% saturating ANP; activation, % at 10 µM; 0.14% of 370,000 active; in the data active = activation above about 40%
FAS TE block – blocks the thioesterase domain of human fatty acid synthase; recombinant FAS-TE, OMFH fluorogenic substrate, fluorescence endpoint; inhibition, % at 15 µM; 0.67% of 360,000 active;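 active = compounds whose normalised, plate-corrected inhibition of enzyme fluorescence in the single-dose primary screen is 50% or more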;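 note: 0% = DMSO with enzyme and 100% = substrate without enzyme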
GC-B act – GC-B (human) receptor activation; HEK293-GC-B cells, CNP EC30, cGMP TR-FRET; 0% at EC30 CNP, 100% saturating CNP; AID 1920062; P20594; 0.11% of 370,000 active; activation, % at 10 µM;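 active = activation at 10 µM reaching about 35% in either raw or pattern-adjusted values, limit read from the data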
FAS-TE inh conf – confirmation of human fatty acid synthase thioesterase inhibitors; shares compounds with FAS TE block; recombinant FAS-TE, OMFH fluorogenic substrate, fluorescence; inhibition, % at 15 µM; 45% of 2,300 active;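 active = compounds inhibiting the enzyme by at least 50% at 15 µM in any one of the replicates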;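 note: 0% = enzyme with DMSO only and 100% = wells lacking enzyme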
Active calls of the source: *; . = no result given.

SMILES	aDG glyco act	NPR1 activator	FAS TE block	GC-B act	FAS-TE inh conf
CCOC(=O)[C@]12Cc3cc(OC)ccc3[C@H]1N(C1CCCCC1)C(=O)c1cc(OC)ccc12	1	-24	62*	-21	16
CCOC(=O)[C@]12Cc3cc(C)ccc3[C@H]1N(C1CCCCC1)C(=O)c1cc(OC)ccc12	0	-30	85*	-18	40*
CCOC(=O)[C@]12Cc3cc(C)ccc3[C@H]1N(CCC(=O)OC)C(=O)c1cc(OC)ccc12	0	-18	25	-16	.
Cc1cccc2nc(-c3ccccc3)c(-c3ccc(CN4CCC(n5c(=O)[nH]c6cc(Cl)ccc65)CC4)cc3)nc12	.	-3	.	3	.
CCOP(=S)(OCC)Oc1cc(C)nc(C(C)C)n1	1	2	5	74*	.
CCC(c1nnnn1-c1ccc(OC)cc1)N1CCC(n2c(=O)[nH]c3ccccc32)CC1 (stereo not drawn)	0	2	-3	-2	.
CN1C(=O)C(=Cc2ccc(SC3CCCCC3)o2)C(=O)N(C)C1=O	0	47*	-8	-2	.
c1cc2c(cc1[C@H]1OC[C@H]3[C@@H]1CO[C@H]3c1ccc3c(c1)OCO3)OCO2	0	0	16	1	.
O=P(NS(=O)(=O)c1ccc(Br)cc1)(Oc1ccccc1)Oc1ccccc1	0	2	20	-2	.
Cc1cccc(C)c1-n1nnnc1C(CCc1ccccc1)N1CCC(n2c(=O)[nH]c3ccccc32)CC1 (stereo not drawn)	-1	-5	54*	5	12
CCOC(=O)[C@]12Cc3cc(C)ccc3[C@H]1N(Cc1ccccc1)C(=O)c1ccccc12	0	-7	25	-11	.
CN1CCc2nc(SCc3ccccc3Br)c(C#N)cc2C1	0	8	54*	6	45*
S=C(NCCc1ccccc1)N1Cc2cc(Br)ccc2-n2nncc2C1	0	-6	62*	-10	25*
CN1OC[C@@H]2CN3C4(C[C@@H]21)c1ccccc1C3(c1ccccc1)c1ccccc14	.	-11	.	-12	.
C=COCCn1c(C)c(C(=O)OCC)c2cc(O)ccc21	0	1	-5	-4	.
CCOC(=O)[C@]12Cc3cc(C)ccc3[C@H]1N(C(C)C)C(=O)c1ccccc12	0	-11	57*	-4	33
CC(=O)c1c(C)n(Cc2ccccc2)c2ccc(O)cc12	0	74*	-3	15	.
c1cncc(-c2ccc3n2Cc2cnnn2-c2ccccc2-3)c1	.	-1	.	1	.
CCCCCCn1c(N)c(C(=O)NCCN2CCOCC2)c2nc3ccccc3nc21	0	28	11	36*	.
O=Cc1cn(Cc2cccc([N+](=O)[O-])c2)c2ccccc12	1	-19	55*	-13	59*
COC(=O)c1c(C)n(Cc2ccccc2)c2ccc(O)cc12	1	80*	-1	5	.
CC(=O)OC[C@]12CCC(C)=C[C@H]1O[C@@H]1[C@H](O)[C@@H](OC(C)=O)[C@@]2(C)[C@]12CO2	-1	3	-2	-3	.
C/C=C1\CN2[C@H]3C[C@@]45c6ccccc6N(C)[C@H]4[C@@H]2CC1C3[C@H]5O (stereo partly drawn)	0	2	-5	-11	.
O=c1[nH]c2ccccc2n1C1CCN(C(c2ccnc3ccccc23)c2nnnn2-c2ccc3c(c2)OCCO3)CC1 (stereo not drawn)	0	1	17	4	.
C=C(COC(C)=O)CC1CC(O)[C@]2(C)OC3CC4OC5C[C@]6(C)O[C@]7(C)CCC8OC9C[C@]%10(C)OC%11C(C)=CC(=O)OC%11CC%10OC9C[C@@H](C)C8OC7CC6O[C@]5(C)C/C=C\C4OC3CC2O1 (stereo partly drawn)	0	.	87*	.	.
SMILES	aDG glyco act	NPR1 activator	FAS TE block	GC-B act	FAS-TE inh conf
Cc1c(C(=O)C(=O)N2CCOCC2)c2ccccc2n1Cc1ccccc1	0	4	3	3	.
O=C(NCCN1CCC2(CC1)C(=O)NCN2c1ccccc1)C(c1ccccc1)c1ccccc1	.	-21	.	-30	.
O=C1C=CC(=O)C2C1C1(Cl)C(Cl)=C(Cl)C2(Cl)C1(Cl)Cl (stereo not drawn)	0	-6	60*	-7	57*
COc1cc2c(cc1OC)[C@@H]1C(=O)c3ccc4c(c3O[C@@H]1CO2)C[C@H](C(C)C)O4	3	-3	17	-6	.
Cc1cccc(Cn2cc(C=O)c3ccccc32)c1	0	-14	12	-7	.
COc1ccccc1N1C(=O)NC(=O)/C(=C\c2cnn(-c3ccccc3)c2)C1=O	0	52*	-4	11	.
Cc1cccc(CSc2nc3c(cc2C#N)CN(C)CC3)c1	0	5	-5	2	.
CC(=O)c1cn(Cc2ccccc2C#N)c2ccccc12	7.5*	-7	2	5	.
CCOC(=O)c1c(C)n(Cc2ccccc2)c2ccc(O)cc12	0	86*	10	5	.
O=C(Nc1ccc(Cl)cc1)Nc1nccs1	0	-3	2	2	.
COc1cc2c(cc1OC)[C@H]1C(=O)c3ccc4c(c3O[C@H]1CO2)C[C@@H](C(C)(C)O)O4	0	56*	-5	3	.
COC(=O)C1=C(c2cccc3c2S(=O)(=O)c2ccccc2-3)C[C@@H]2CC[C@H]1N2C(=O)N1CCc2cc(OC)c(OC)cc2C1	0	6	68*	9	31
COC(=O)C1=C(c2cccc3c2S(=O)(=O)c2ccccc2-3)C[C@@H]2CC[C@H]1N2C(=O)N1CCOCC1	0	-2	-4	6	.
CCCCCn1c(N)c(C(=O)NCCN2CCOCC2)c2nc3ccccc3nc21	1	9	7	-1	.
COc1ccccc1N1CCN(Cc2cccc(OC)c2O)CC1	0	0	-8	2	.
COc1ccc(C(c2nnnn2-c2ccc3c(c2)OCCO3)N2CCC(n3c(=O)[nH]c4ccccc43)CC2)cc1 (stereo not drawn)	0	2	54*	9	15
CN1C(=O)[C@@]23C[C@]4(c5c[nH]c6ccccc56)c5ccccc5N(S(=O)(=O)c5ccccc5)[C@@H]4N2C(=O)[C@@H]1SS3	.	-17	.	13	.
COc1ccc(-n2nnnc2C(c2ccccc2OC(F)(F)F)N2CCC(n3c(=O)[nH]c4ccccc43)CC2)cc1 (stereo not drawn)	0	-4	60*	-8	2
O=c1[nH]c2ccccc2n1C1CCN(C(CCc2ccccc2)c2nnnn2-c2ccc3c(c2)OCCO3)CC1 (stereo not drawn)	0	-5	89*	4	17
COC(=O)C1(N(C)c2ccccc2)CCN(Cc2ccccc2)CC1	.	4	.	1	.
COc1cccc(C(c2nnnn2-c2c(C)cccc2C)N2CCC(n3c(=O)[nH]c4ccccc43)CC2)c1OC (stereo not drawn)	0	-5	82*	-2	4
N#CC1=C(N)Oc2cc(O)ccc2C1c1ccc2c(c1)OCO2 (stereo not drawn)	-1	44*	10	7	.

Assay outcomes as filed in PubChem.
